# Hits are enriched below; roughly 3.7% of the tested compounds scored in any of these assays.
# BRCA1 expr act: BRCA1 expression activation; MCF7-BRCA1-FFLuc reporter, luminescence, 48 h; response scale: scaled: vehicle 0%, 10 µM genistein 100%; Potency, µM (top dose mostly 46.1 µM), for the others: top-dose activation, usual class: activators; hit rate 1.1% among 380,000; further: potency means the concentration at half of the fitted maximal effect; nearly all actives have a fitted effect of over 80% in size
#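 Reporter cells (MCF7, BRCA1 promoter-firefly luciferase) received library compounds across a concentration series for 48 h. End-point luminescence was measured and concentration-effect curves derived after normalization.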
# B2AR arrestin: beta2AR (human) beta-arrestin recruitment activity; P07550; beta-arrestin recruitment to beta2AR, cell-based reporter; Potency, µM (top dose mostly 46.1 µM), for the others: at the highest dose activation, usual class: activators; hit rate 0.02% among 330,000; AID 492947;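 further: potency means the concentration at half of the fitted maximal effect; 0% = DMSO controls and full agonism = EC100 isoproterenol or metaproterenol; nearly all actives have a fitted effect of over 65% in size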
# RGS4 inhibitor: human RGS4 inhibition. P49798. Transcreener GDP fluorescence polarization, RGS4-accelerated GTP hydrolysis. Potency, µM (doses to about 114 µM), without a hit: at the top dose activity change, negative = inhibition, most hits filed as inhibitors. hit rate 0.039% among 390,000. AID 504845; further: potency means the concentration at half of the fitted maximal effect; on the % scale 0 is the no-effect control and ±100 the full control effect; nearly all actives have a fitted effect of over 75% in size
#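 MLSMR compounds (23 nl, pin-transferred) preincubated 10 min at room temperature with a 500nM (2x) first reagent, then RGS4 at 900nM (2x) plus Transcreener GDP mix added; fluorescence polarization (620/688 nm) read before and after 90 min at 30 °C.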
# D3 ag: agonists of human D3 dopamine receptor. max activation, %. D3R DiscoveRx beta-arrestin cells, luminescence, 90 min. hit rate 0.58% among 410,000. P35462; in the data active means max activation above about 30%; further: 0% is about no effect
#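 Agonist-mode cell screen: cells plated at 1500/well and incubated overnight at 37 °C, then exposed to library compounds for 90 min at 37 °C. Detection reagent was added for 30–60 min at room temperature, and luminescence was read.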
# PTHR1 ag: agonists of human PTHR1 parathyroid hormone receptor. Q03431. HEK293 GP2 PTHR1 cells, GloSensor cAMP luminescence, 1 h. Potency, µM (doses to about 115 µM), without a hit: at the highest dose activation, hits mostly activators. hit rate 0.075% among 410,000; further: potency means the concentration at half of the fitted maximal effect; nearly all actives have a fitted effect of over 55% in size
# Target sequence (Q03431 whole entry, looked up): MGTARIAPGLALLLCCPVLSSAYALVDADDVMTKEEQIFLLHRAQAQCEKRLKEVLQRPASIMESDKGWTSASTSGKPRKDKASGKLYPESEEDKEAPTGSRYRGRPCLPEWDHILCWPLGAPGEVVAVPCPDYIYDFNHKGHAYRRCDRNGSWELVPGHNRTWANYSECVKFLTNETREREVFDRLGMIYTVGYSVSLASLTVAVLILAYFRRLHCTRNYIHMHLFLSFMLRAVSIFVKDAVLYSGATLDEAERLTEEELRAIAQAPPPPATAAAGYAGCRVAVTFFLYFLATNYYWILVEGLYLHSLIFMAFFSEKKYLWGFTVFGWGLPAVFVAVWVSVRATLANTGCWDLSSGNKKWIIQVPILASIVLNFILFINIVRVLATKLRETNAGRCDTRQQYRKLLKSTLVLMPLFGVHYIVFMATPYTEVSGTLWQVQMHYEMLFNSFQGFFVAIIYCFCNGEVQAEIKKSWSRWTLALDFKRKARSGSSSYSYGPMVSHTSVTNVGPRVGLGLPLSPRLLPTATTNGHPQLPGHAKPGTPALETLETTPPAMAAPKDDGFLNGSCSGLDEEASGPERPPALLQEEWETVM
#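 HEK-293-derived GP2 cells expressing PTHR1 and a GloSensor cAMP reporter, 3,000/well, plated overnight, given luciferin plus IBMX (each 0.5 mM as added) for 1 h at 37 °C, then compound for 1 h at 37 °C. Luminescence was read after 15 min at room temperature.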
# DRD3 antagonist: D3 dopamine receptor (human) antagonism. P35462. D3R cells, DiscoveRx beta-arrestin luminescence, antagonist mode; hits give low values. max response, negative = inhibition, %. hit rate 2.5% among 360,000. AID 652054; in the data active means max response below about -50%; inconclusive means no clear call, values can overlap the other calls; further: on the % scale 0 is the no-effect control and ±100 the full control effect
#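 Cells plated overnight at 1500 cells/well, then exposed to library compounds with dopamine controls for 90 minutes at 37 degrees C. DiscoveRx reagent added for 30–60 minutes at room temperature; luminescence read, quantitative HTS format.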
# The depositor's hits bear a star; i = inactive; ? = inconclusive; · = not tested or not shown; [ ] = another dose, or the depositor's remark. Unless noted, the call rests on the fitted dose curve; in most records, active means well fitted curve in the direction sought with a large enough effect; inconclusive means small, poorly fitted or top-dose-only effect, or another doubt; inactive means no such curve, though single readings can be large; an effect the other way counts as inactive or inconclusive.
SMILES,BRCA1 expr act,B2AR arrestin,RGS4 inhibitor,D3 ag,PTHR1 ag,DRD3 antagonist
O=[N+]([O-])c1ccc(O)c(/C=N\N=C2c3ccccc3-c3ccccc32)c1,-105.1%,0.0%,0.9%,-18.9,-91.8%,-78.2*
COc1ccc(CCNc2ncnc3c2cnn3-c2ccc(C)c(Cl)c2)cc1,·,·,9.1%,30.2*,-8.3%,·
CO[C@H]1C=CO[C@@]2(C)Oc3c(C)c(O)c4c(O)c(c(/C=N/N5CCN(C6CCCC6)CC5)c(O)c4c3C2=O)NC(=O)/C(C)=C\C=C[C@H](C)[C@H](O)[C@@H](C)[C@@H](O)[C@@H](C)[C@H](OC(C)=O)[C@@H]1C,·,·,·,-4.9,·,·
Cn1cccc1-c1cc(C(=O)N/N=C/c2cc(Br)ccc2O)[nH]n1,-69.7%,-0.4%,-22.2%,10.8,i,16.0
O=C(CNC(=O)c1ccc(Br)cc1)NC1CC1,-1.6%,-0.3%,-29.5%,6.5,i,14.5
CC1=CC(C)[C@H](/C=N/n2c(=O)[nH]c3c([nH]c4ccc(Br)cc43)c2=O)C(C)C1 (stereo partly specified),-94.9%,0.1%,-8.0%,3.5,i,-66.5*
CCOC(=O)[C@]12CCCC=C1N(Cc1ccco1)C(=O)[C@H](CC(=O)N1CCN(C(=O)c3ccco3)CC1)C2,19.8%,·,·,7.1,i,0.0
CC(=O)N(C)c1ccc(NC(=O)Nc2ccc(Cl)cc2)cc1,11.2µM*,·,-9.7%,4.8,-14.5%,17.8
CC1=NC(C)(C)CC2CCC(O)C12 (stereo unspecified),-8.0%,·,-1.9%,0.6,i,14.1
O=C(O)c1ccccc1C(=O)Nc1ccc(-c2csc(-c3ccccc3)n2)cc1,7.08µM*,15.0%,-12.1%,1.1,-26.9%,-0.5
O=C(N/N=C/c1ccc(O)cc1O)C1CC1,-1.4%,·,7.5%,-1.0,-2.9%,-91.6*
Cc1sc(NC(=O)c2ccco2)nc1-c1ccc2c(c1)CC(C)N2C(=O)C1CC1 (stereo unspecified),-75.4%,0.1%,10.6%,42.0*,i,26.6
O=C(NCCN1CCN(C(=O)c2cccs2)CC1)c1cccs1,6.7%,-0.4%,-17.2%,-34.5,i,-74.3*
Cc1ccccc1NC(=O)c1cc(S(=O)(=O)c2ccccc2)ccc1Cl,-15.1%,-0.1%,21.8%,-7.9,i,-51.7*
O=C(C(Cc1ccccc1)n1cccc1)N1CCN(c2cccc(Cl)c2)CC1 (stereo unspecified),-49.1%,-0.8%,-9.0%,0.6,-36.0%,24.1
CCCc1nc2ccccc2c(C(=O)OCC(=O)N2CCc3ccccc32)c1CC,-52.3%,0.0%,-21.2%,70.0*,-3.4%,82.9
COc1ccc2c(c1OC)C(=O)N(c1cccc(C(F)(F)F)c1)C2,2.82µM*,0.3%,0.9%,1.4,-13.4%[57.5 µM],-7.9
O=C(CNC(=O)C(c1ccccc1)c1ccccc1)N/N=C/c1ccc(O)cc1O,-66.8%,-0.1%,20.1%,32.5*,-32.2%,19.4
Cc1oc2ccc(O)cc2c1C(=O)c1ccc(F)cc1,11.2µM*,·,5.6%,4.7,i,13.9
CCCN1CCN(CCCNC(=O)C2CCCN(c3nc4ccc(OCC)cc4s3)C2)CC1 (stereo unspecified),5.3%,-0.3%,8.9%,23.2,-7.5%[57.5 µM],6.9
CCOC(=O)c1ccccc1NC(=O)c1cc2c(=O)oc3ccc(C)cc3c2s1,32.8%,·,13.0%,2.8,-23.5%,·
O=C(Nc1cccnc1)c1ccc(CN2CCc3ccccc3C2)cc1,-30.8%,-0.6%,13.8%,-13.2,-20.6%,-74.0*
NC(=NCc1ccccc1)NC(=O)c1nc(Cl)c(N)nc1N,-30.6%,·,18.5%[56.9 µM],-50.7,-25.7%,-22.9
COc1ccc(-c2oc3ncnc(NCCN4CCOCC4)c3c2-c2ccc(OC)cc2)cc1,-58.2%,0.0%,3.5%,-0.5,i,-13.2
Cc1nc(C(F)(F)F)ccc1C(=O)N1CCC1(C)C(=O)NCc1cccs1 (stereo unspecified),7.4%,·,·,-2.6,22.5%,-90.7*
SMILES,BRCA1 expr act,B2AR arrestin,RGS4 inhibitor,D3 ag,PTHR1 ag,DRD3 antagonist
C/C(=N/OC(=O)C1CC1)c1cc(-c2ccc(Cl)cc2)no1,3.98µM*,0.6%,6.9%,1.3,-8.5%,4.5
CCn1c2ccccc2c2cc(CN3CCN(Cc4ccc(Br)cc4)CC3)ccc21,·,·,11.9%,-44.5,-38.7%,·
O=C(NCc1ccc(F)cc1)C1C2C=CC3(CN(Cc4cccnc4)C(=O)C13)O2 (stereo unspecified),14.9%,0.0%,-19.0%,31.1*,i,-17.2
O=C(NC(c1ccccc1)c1cnccn1)C1CCN(CCCOc2ccccc2)CC1 (stereo unspecified),0.0%,·,·,-22.2,-8.3%,0.7
COc1ccc2nc(NC(=O)c3ccoc3C)sc2c1,?,-0.2%,5.8%,-0.2,-30.9%,50.3
CC1CCN(CCOCCOc2ccc(Cl)cc2Br)CC1,-0.4%,0.2%,-2.9%,-27.7,?,-88.0*
O=C(NCc1ccccc1)c1nc(S(=O)(=O)Cc2ccccc2)ncc1Cl,-88.5%,-0.2%,?,1.4,-37.2%,-78.4*
O=C(Nc1ccccc1)c1ccc(CN2CCc3ccccc3C2)cc1,30.9%,0.1%,7.9%,-4.5,-17.5%,?
CC[C@@H](C)[C@H](N)C(=O)O,·,·,·,-6.1,·,·
COc1cc2c(cc1OC)CN(Cc1ccccc1)CC2,3.7%,-0.7%,11.0%,-26.7,i,-23.8
Cn1c(SCC(=O)NCc2cccs2)nnc1-c1cccs1,0.1%,·,25.9%,-9.5,i,-8.3
c1ccn2c(SCc3cn4ccsc4n3)nnc2c1,5.01µM*,0.0%,-37.9%,-3.4,-1.3%,13.8
Cc1nc(N2CCN(c3ccccn3)CC2)c2c(C)c(C(=O)Nc3c(C)cc(Br)cc3C)sc2n1,-1.6%,0.4%,3.1%,16.0,-4.0%,25.4
CCCCNC(=O)CCC(=O)Nc1ccc2nc(N3CCOCC3)cc(C)c2c1,3.98µM*,-0.8%,19.6%,6.4,-16.3%,-15.3
Cc1cc(C)n(CCOc2nonc2N)n1,5.4%,-0.5%,-2.5%,10.8,i,7.0
O=C(CN1CCN(c2ccccc2F)CC1)c1ccc2cc[nH]c2c1,20.7%,-0.7%,-11.5%,-3.0,-2.0%,-63.3*
Cc1cc(C)nc(SCc2csc(N)n2)n1,31.2%,-0.5%,24.5%,3.7,i,-50.9*
N#CC(c1ccccc1)C(CC(=NO)c1ccccc1)c1ccccc1 (stereo unspecified),-26.0%,·,·,1.6,-31.7%,7.5
CCN1CCN(CCCN(Cc2ccco2)C(=S)Nc2ccc(Cl)c(C)c2)CC1,-25.2%,-0.1%,-11.1%,-15.0,-22.8%,-28.5
CC(C)(C(=O)N[C@H](CO)c1ccccc1)C(=O)N[C@H](CO)c1ccccc1,8.2%,-1.0%,-12.7%,7.7,-34.3%,12.3
N/C(Cc1ccc(Cl)cc1)=N\OC(=O)c1ccccc1,12.4%,0.3%,-9.0%[11.4 µM],0.6,?,11.4
O=Cc1cccc(OCc2cccc3ccccc23)c1,?,-0.7%,-9.4%,-12.6,i,7.3

# Screening results deposited in PubChem BioAssay by National Center for Advancing Translational Sciences (NCATS).
